Screening results: PubChem, SRMLSC
Spn DPM-DC inh = inhibitors of Streptococcus pneumoniae diphosphomevalonate decarboxylase | purified DPM-DC, PK/LDH coupled NADH fluorescence | calls only at 10 µM | actives 0.49% (n = 65,000);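 active = the 320 compounds with the highest percent inhibition in the single-dose primary screen, excluding strongly autofluorescent ones, cut at about 32% in these data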;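 also: kinetic rate of NADH fluorescence loss reporting ADP formed by the decarboxylase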
Fluor 339 460 = intrinsic fluorescence of library compounds, ex339/em460 – biochemical, MLSMR library, data from DPM-DC assay, artefact control, profiling panel. compound autofluorescence, ex339/em460 nm, NADH buffer; hits give high values; 1 = no-compound wells, NADH background. fluorescence fold increase at 10 µM. actives 5.5% (n = 65,000). AID 709;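 active = at 10 µM, mean starting fluorescence two-fold or more over control wells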;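 also: signal is the first read of a kinetic run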
MK inhibit = blocks S. pneumoniae mevalonate kinase | purified MK, PK/LDH-coupled NADH absorbance 340 nm | inhibition, % at 10 µM | actives 0.48% (n = 65,000) | AID 555;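 active = ranked among the strongest by inhibition in the single 10 µM screen, a fixed top-ranked set picked for dose follow-up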
Abs 340nm = absorbance at 340 nm. 65,000 tested, under 10 active. AID 708. compound absorbance at 340 nm, fold over control. fold change at 10 µM;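 active = at 10 µM dose, initial 340 nm absorbance at least 2 fold that of control wells; inactive = change under 2 fold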;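 also: initial absorbance extrapolated from kinetic A340 decline of NADH oxidation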
PMK inhibit = S. pneumoniae PMK inhibition | purified PMK, PK/LDH-coupled NADH absorbance 340 nm | inhibition, % at 10 µM | actives 0.49% (n = 65,000);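 active = top-ranked compounds by inhibition in the single 10 µM screen, taking a fixed number of the strongest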
NADH enzymes = blocks coupling enzymes of NAD/NADH assays. AID 774. IC50, µM (titrated, usually from 10 µM). actives 0.02% (n = 65,000). coupled PK/LDH NADH assays, four targets;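 active = single-dose screening hits from any of four coupled enzyme assays that gave an IC50 when retested across doses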;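 also: the DPM-DC format reads NADH fluorescence rather than 340 nm absorbance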
Large screens that a line does not name were inactive; [ ] = dose if it differs, or a comment. Compounds with a hit are over-represented: about 6.5% of the library has one in this group of screens.

CCn1cc(C(C)NC(=O)COc2ccc(Cl)cc2C)c(C)n1 (stereo not given)	none
Cc1cc(-c2ccccc2)nc(=O)[nH]1	none
CCOC(=O)c1c(-c2ccc(OC)cc2)nc2nonc2c1N	none
O=C1CCCc2c1nc(-c1ccccc1)n2O	Fluor 339 460 2.1, MK inhibit 93 (not shown: Spn DPM-DC inh)
CCOc1ccc(C2N(c3ccc(F)cc3)C(=O)C3CCCN32)cc1OC (stereo not given)	none
CCC(CC)C(=O)Nc1ccccc1NC(C)=O	none
Cc1ccc(C2C3=C(CC(C)(C)CC3=O)N(CCN3CCOCC3)C3=C2C(=O)CC(C)(C)C3)cc1	Spn DPM-DC inh active, Fluor 339 460 3.79
Cc1c(CCC(=O)O)c(=O)oc2cc3occ(-c4ccc(F)cc4)c3cc12	none
N#Cc1c(N)nc2c(c1-c1ccc3c(c1)OCO3)CCCCCC2	none
O=C(NCc1ccco1)c1cccn2c(=O)c3sccc3nc12	Fluor 339 460 2.5 (not shown: Spn DPM-DC inh)
O=C(Nc1ccc(F)cc1)N(CCCN1CCOCC1)Cc1cc2cc3c(cc2[nH]c1=O)OCCO3	Fluor 339 460 3.17 (not shown: Spn DPM-DC inh)
Cc1cccc(-n2c(N)cc(=O)[nH]c2=S)c1	none
O=c1nc(-c2ccccc2)c2ccccc2[nH]1	Fluor 339 460 2.7
COc1ccccc1-c1c(C)oc2c(CN3CCN(C)CC3)c(O)ccc2c1=O	Fluor 339 460 2.4 (not shown: Spn DPM-DC inh)
CCN1C(=O)c2cccc3c(S(=O)(=O)NCCCN4CCOCC4)ccc1c23	Fluor 339 460 3.9
COc1ccc(NC(C)=O)cc1NC(=O)CSc1nnc(-c2cccnc2)n1C	none
COc1ccc(-c2nn(-c3ccccc3)cc2C(=O)N2CCOCC2)cc1	none
CCCc1cc(-c2ccc(O)c(OCC)c2)c(C#N)c(N)n1	none
CCOC(=O)c1cnc2sc3c(n2c1=O)CCCC3	Fluor 339 460 5.04 (not shown: Spn DPM-DC inh)
CCCCn1c(-c2ccccc2)nc2c(=O)n(C)c(=O)[nH]c21	Fluor 339 460 3.67 (not shown: Spn DPM-DC inh)
CC(C)OCCCn1c(=S)[nH]c2ccc(N3CCOCC3)cc2c1=O	Fluor 339 460 3.69
CCn1nc(NC(=O)c2cccnc2)c2cc3ccccc3nc21	none
CCc1nc(NC2CCCCC2)c(C#N)c2c1COC(C)(C)C2	none
CCN(CC)c1ccc(NC(=O)CC2Oc3ccccc3NC2=O)c(C)c1 (stereo not given)	none
COc1ccc(Cn2c(C)nc3oc4cc(OC)ccc4c(=O)c3c2=O)cc1	none
Fc1ccc(CN2CCSCC2)cc1Br	none
CCn1c2ccccc2c2nc3ccccc3nc21	none (not shown: Spn DPM-DC inh)
COc1ccc(N(CC(=O)NCc2cccs2)S(=O)(=O)c2cccnc2)cc1	MK inhibit 47.0
O=C(c1ccccc1)c1ccc2nc(N3CCN(C(=O)c4ccco4)CC3)c3nncn3c2c1	none
O=C(Cc1ccccc1)N[C@H](c1ccccc1)P(=O)(O)CO	none
CCOc1ccc(CN2CCN(c3cc(C)nc4c5c(C)cc(C)nc5nn34)CC2)cc1	Fluor 339 460 3.06 (not shown: Spn DPM-DC inh)
N#Cc1nc(-c2ccco2)oc1NCc1ccco1	Fluor 339 460 2.42 (not shown: Spn DPM-DC inh)
CCN1CCCC1CNC(=O)C1c2cc(OC)c(OC)cc2C(=O)N(C)C1c1cccnc1 (stereo not given)	none
CCOC(=O)c1ccc(CSc2nnc(N)s2)cc1	none
CC(C)OC(=O)CC(=O)CSc1nc2c(cc1C#N)CCCC2	Fluor 339 460 3.7 (not shown: Spn DPM-DC inh)
C=CCn1c(=N)c(C(=O)OCC)cc2c(=O)n3cccc(C)c3nc21	Fluor 339 460 2.3 (not shown: Spn DPM-DC inh)
Cc1ccc(S(=O)(=O)N2CCCC(C(=O)NCC3COCCO3)C2)cc1 (stereo not given)	none
CCN(CC)c1nc2ccccc2nc1C(C#N)C(=O)NCCCOC (stereo not given)	Fluor 339 460 2.42
Cc1cc(=O)oc2cc(OCC(=O)N3c4ccccc4CC3C)ccc12 (stereo not given)	none
CCOC(=O)c1oc2nc(C(C)C)c3c(c2c1N)CC(C)(C)OC3	Fluor 339 460 3.8 (not shown: Spn DPM-DC inh)
CCOC(=O)Cc1csc(NC(=O)c2ccc(Br)s2)n1	none
CCOC(=O)c1c(SC)nc(SC)c2c1CCC2	none
Cc1cc2nn(-c3ccccc3)nc2cc1NC(=O)c1cccs1	none
CCOC(=O)N1CCN(C(=O)CCc2c(C)nc3c(c(C)nn3-c3ccc(C)c(C)c3)c2C)CC1	Spn DPM-DC inh active, Fluor 339 460 2.63
CCCCc1nc2sc3c(c2c(=O)[nH]1)CCC3	none
O=C(NCCN1C(=O)CCC1=O)c1ccncc1	none
CCC(=O)Nc1ccc2c(c1)C(=O)N(C1CCCCC1)C2=O	Fluor 339 460 3.93 (not shown: Spn DPM-DC inh)
O=C(CSc1nnc(-c2cccs2)o1)OCc1ccccc1	none
Cc1ccc(S(=O)(=O)c2c(N)n(NC(=O)C3CC3)c3nc4ccccc4nc23)cc1	Fluor 339 460 3.75 (not shown: Spn DPM-DC inh)
CCOc1ccc(CNC(=O)C2CCN(S(=O)(=O)N3CCCC3)CC2)cc1OC	PMK inhibit 26.0
Cc1oc(-c2ccc(Cl)cc2)nc1CN1CCCC(C(=O)N2CCN(C(=O)c3ccco3)CC2)C1 (stereo not given)	none
COCCn1nnnc1C(c1cc2cc(OC)ccc2[nH]c1=O)N1CCC(Cc2ccccc2)CC1 (stereo not given)	Fluor 339 460 2.1
N#Cc1c(N)oc(-c2ccc3c(c2)OCO3)c1-c1ccc2c(c1)OCO2	Fluor 339 460 2.1 (not shown: Spn DPM-DC inh)
CCn1c(=N)c(C(=O)OC)cc2c(=O)n3ccccc3nc21	Fluor 339 460 3.71 (not shown: Spn DPM-DC inh)
Cn1c(=O)c2c(-c3ccccc3)n(C3CCCCC3)cc2n(C)c1=O	PMK inhibit 31
COC(=O)c1cc(-c2ccc3c(c2)OCO3)nc2ccccc12	Fluor 339 460 2.19 (not shown: Spn DPM-DC inh)
Cc1ccccc1-c1nc2cc(N)ccc2o1	Spn DPM-DC inh active, Fluor 339 460 3.14
COc1ccc(-c2cc(-c3ccccc3)n3ncnc3n2)cc1	Fluor 339 460 2.4 (not shown: Spn DPM-DC inh)
c1cncc(C2Nc3ccccc3-c3nc4ccccc4n32)c1 (stereo not given)	none
Cc1ccc2c(c1)c1c(n2CC(O)Cn2c(C)nc3ccccc32)C(=O)CCC1 (stereo not given)	Fluor 339 460 2.04 (not shown: Spn DPM-DC inh)
Cc1ccc2c(n1)sc1c(N)ncnc12	Fluor 339 460 2.14
Cn1c2ccccc2c2c(C(=O)NCc3ccco3)cn(C3CCCCC3)c(=O)c21	Fluor 339 460 2.11 (not shown: Spn DPM-DC inh)
COCCOC(=O)C1=C(C)NC2=C(C(=O)CC(c3cccs3)C2)C1c1ccsc1 (stereo not given)	Fluor 339 460 2.4
CCC1CCCCN1c1nc2c(c(=O)n(C)c(=O)n2C)n1CCSc1nc2ccccc2o1 (stereo not given)	none
CCC(C)(C)n1nnnc1C(c1cc2cc(C)ccc2[nH]c1=O)N1CCCC1 (stereo not given)	none
CSC(=O)CC(=O)NC(=O)c1ccccc1	none
